# Measured values published in PubChem BioAssay.
# Where “and” joins values, the source holds several entries; their conditions need not be identical. Equal values may be shown once.
# Test: sensitizers of A549 cells to miR-34 induction, primary screen, imaging, A549 dox-inducible miR-34, nuclei and caspase counts (AID 1347080); note: test concentration not given here
# Details: A549 miR-34 inducible, Hoechst nuclei count, 48 h; measured here: total cells without miR-34 induction
row,Structure (SMILES),cell count
1,C=C(C)[C@H]1O[C@H]2CC[C@@]3(C)[C@@](O)(CC[C@H]4[C@@H]5OC(C)(C)[C@H]6C[C@@H]7C(=C)Cc8c(Cl)cc9[nH]c(c5c9c8[C@@]76O)[C@@]43C)[C@]23O[C@@H]3[C@H]1O,826
2,CCCCC/C=C\C/C=C\C/C=C\C/C=C\CCCC(=O)NC[C@H](C)O,6110
3,C=C(C)[C@@H]1CCC(C)=C[C@H]1c1c(O)cc(O)cc1CCCCC,5500
4,N[C@H]1C[C@@H]1c1ccccc1,9180 and 10500
5,C[C@]12CCC3c4ccc(OC(=O)N(CCCl)CCCl)cc4CCC3C1CC[C@@H]2O (stereo not given in full),1700
6,CCOC(=O)CN1C(=O)CC(C[C@@H](O)C2C[C@@H](C)C[C@H](C)C2=O)CC1=O (stereo not given in full),4910
7,c1cc2ccsc2c(N2CCNCC2)n1,5520
8,CCCCC/C=C\C/C=C\C/C=C\C/C=C\CCCC(=O)NC1CC1,5800
9,C=C(C)[C@@H]1CCC(C)=C[C@H]1c1c(OC)cc(CCCCC)cc1OC,6160
10,C[C@@]1(CO)[C@H](O)CC[C@@]2(C)[C@H]1CC[C@H]1C[C@@H]3C[C@@]12CC[C@]3(O)CO,2350
11,COc1cc(CNC(=O)CCCCCCC(C)C)c(I)cc1O,5600
12,CCCCCCCC/C=C\CCCCCCCC(=O)N[C@H](C)CO,5540
13,CN=C(NS(=O)(=O)c1ccc(Cl)cc1)N1C[C@@H](c2ccccc2)C(c2ccc(Cl)cc2)=N1,5940
14,C=C(C)[C@@H]1CCC(C)=C[C@H]1C1=C(O)C(=O)C(CCCCC)=CC1=O,5000
15,CCCCC/C=C\C/C=C\C/C=C\C/C=C\CCCC(=O)NCCCC(=O)O,5760
16,CCCCC/C=C\C/C=C\C/C=C\C/C=C\CCCC(=O)Nc1cccc([N+](=O)[O-])c1,5590
17,CCCN(CCCN)N(O)N=O,5540
18,O[C@H]1[C@H]2[C@H](O)CCCN2C[C@H]1O,6260

row,Structure (SMILES),cell count
1,CCCCCCC(=O)O[C@H]1CC[C@H]2[C@@H]3C[C@@H](O)C4=CC(=O)CC[C@]4(C)[C@H]3CC[C@]12C,5700
2,CO[C@@H]1C[C@@H](C[C@H]2CC[C@H](C)[C@H]([C@@H](C)C(=O)O)O2)O[C@]2(O[C@](C)([C@H]3CC[C@@](C)([C@@H]4O[C@@H]([C@H]5O[C@@](O)(CO)[C@H](C)C[C@@H]5C)C[C@@H]4C)O3)C[C@H]2C)[C@@H]1C,1800
3,CCCCC/C=C\C/C=C\C/C=C\C/C=C\CCCC(=O)NCC(O)CC(=O)O (stereo not given),5070
4,CC(C)(O)[C@H]1O[C@H]2CC[C@@]3(C)[C@@](O)(CC[C@H]4Cc5c([nH]c6ccccc56)[C@@]43C)C2=CC1=O,3460
5,CCN1C[C@@]2(COC)C3[C@@H](OC)[C@H]4[C@H]1C3([C@@H]1C[C@@]3(O)[C@H](OC(=O)c5ccccc5)[C@@H]1[C@]4(OC(C)=O)[C@@H](O)[C@@H]3OC)[C@H](OC)C[C@H]2O,5800
6,CC1(O)C[C@@]23C[C@@H](O)[C@@]4(O)[C@@H](C[C@H](O)C4(C)C)[C@](C)(O)[C@@H]2CCC1[C@H]3O (stereo not given in full),6440
7,CCCCCCC(C)(C)c1cc(OC)c2c(c1)OC(C)(C)[C@@H]1CC=C(C)C[C@@H]21,6400
8,COC(C/C=C/C=C/CC/C=C\CC(C)/C=C\C(=C/C(=O)O)CC(=O)O)/C(C)=C\C=C(/C)C(=O)O (stereo not given),5870
9,CCCCC/C=C\C/C=C\C/C=C\C/C=C\CCCC(=O)N[C@@H](C)CO,5940
10,Clc1ccc(C2CC3CCC2N3)cn1 (stereo not given),6360
11,CCCC[C@H]1C(=O)O[C@H](C)[C@H](NC(=O)c2cccc(NC=O)c2OC)C(=O)O[C@@H](C)[C@@H]1OC(=O)CC(C)C,680
12,CCCCC/C=C\C/C=C\C/C=C\C/C=C\CCCC(=O)NCc1ccc(O)c(OC)c1,3270 and 5460
13,CCCCCCCCCC(=O)OC[C@H](COP(=O)([O-])OCC[N+](C)(C)C)OC(=O)CCCCCCCCC,5860
14,CCCCC/C=C\C/C=C\C/C=C\C/C=C\CCCC(=O)Nc1cccc(O)c1,5720
15,O=C(NCCN1CCC2(CC1)C(=O)NCN2c1ccccc1)c1ccc2ccccc2c1,5940
16,COC[C@H]([C@@H](O)[C@@H](O)C(=O)NCC[C@@H](C)c1nc(/C=C/C[C@H]2OC3(C[C@H](O)[C@H]2C)OC([C@@H](C[C@@H](O)[C@@H](C)[C@@H](O)[C@@H](C)/C=C(C)/C(C)=C/C=C/C(C)=C\C#N)OC)[C@@H](OP(=O)(O)O)C3(C)C)co1)N(C)C (stereo not given in full),312
17,O=C(CCC/C=C\C[C@@H]1[C@@H](/C=C/[C@@H](O)COc2cccc(C(F)(F)F)c2)[C@H](O)C[C@@H]1O)NC(CO)CO,5370
